One test concerns T1, YES.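 Further: kd values determined as follow-up on hits from a single-replicate KINOMEscan panel screen.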
T1 construct: gene YES1

The next test relates to AAK1. As to conditions: concentration: 1 μM, replicates: in singlicate; n = 1.
The next test has as its system ABL1-nonphosphorylated. As to conditions: concentration: 1 μM, replicates: in singlicate; n = 1.
A further test relates to ABL1-phosphorylated. The settings on record: concentration: 1 μM, replicates: in singlicate; n = 1.
The next test relates to ABL2. The settings on record: concentration: 1 μM, replicates: in singlicate; n = 1.

Bounds are passed on as bounds.

By Kd is commonly meant the concentration at which binding is half-saturated. Read a low Kd as tighter binding.
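Wherever %Inh is given: KINOMEscan kinase panel screen.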

For the compound `COc1cc(OC)cc(-c2cc3cnc(N)nc3nc2NC(=O)NC(C)(C)C)c1`, the Kd in the test on YES was more than 10 µM. In addition, the “%Inh” value in the test on AAK1 turned out to be 15%; with ABL1-nonphosphorylated, 39%; with ABL1-phosphorylated it was 0%; with ABL2, 0%.

`COc1ccc(-n2cnc3c(N)ncnc32)cc1` [SKF-97236]: the “%Inh” value in the test on AAK1 was determined as 15%; in the test on ABL1-nonphosphorylated, 28%; in the test with ABL1-phosphorylated, 1%; in the test on ABL2, 10%.

With `COc1cc(Nc2nccc(N3CCC(NC(=O)C4COc5ccccc5O4)C3)n2)cc(OC)c1OC` (stereo not drawn) [GSK1379761], the “%Inh” value in the test with AAK1 was determined as 66%; in the test on ABL1-nonphosphorylated, 0%; with ABL1-phosphorylated, 0%; with ABL2 it was 3%.

Take `COC(=O)c1c(-c2ccccc2)c2cc(C)ccc2c(=O)n1Cc1ccccc1`: the “%Inh” value with AAK1 amounted to 1%; in the test with ABL1-nonphosphorylated, 53%; in the test on ABL1-phosphorylated, 0%; in the test on ABL2 it was 6%.

As to `CCC(=O)c1c(-c2ccccc2)c2cc(Cl)ccc2c(=O)n1Cc1cc(S(C)(=O)=O)n(CC(N)=O)n1`, the “%Inh” value with AAK1 is 0%; with ABL1-nonphosphorylated, 44%; in the test on ABL1-phosphorylated it was 9%; in the test with ABL2, 0%.

With `COC(=O)c1c(-c2ccccc2)c2cc(Br)ccc2c(=O)n1Cc1ccc(NC(=O)CCC(=O)O)cc1`, the “%Inh” value in the test on AAK1 turned out to be 13%; in the test on ABL1-nonphosphorylated, 38%; in the test on ABL1-phosphorylated, 0%; in the test on ABL2, 18%.

On to `CCc1ccc(-c2ccc3c(c2)-c2nn(C)cc2S(=O)(=O)N3C)cc1`, for which the “%Inh” value with AAK1 is recorded as 19%; in the test on ABL1-nonphosphorylated, 31%; in the test on ABL1-phosphorylated, 0%; in the test on ABL2, 0%.

With `Nc1ncnc2c1ncn2-c1ccc(Cl)cc1` [AH2635], the “%Inh” value in the test on AAK1, in the test with ABL1-nonphosphorylated, in the test with ABL1-phosphorylated and in the test with ABL2 was 0% each time.

As for `CCn1c(-c2ccoc2)nc2cnccc21` [SB-733887], the “%Inh” value with AAK1 is given as 1%; with ABL1-nonphosphorylated, 1%; with ABL1-phosphorylated, 17%; in the test on ABL2, 10%.

Regarding `CN1C(=O)C(Nc2cc(Cl)c(O)c(Cl)c2)=C(c2ccc(Cl)cc2)C1=O` [SB-404321], the “%Inh” value was 0% with AAK1, 30% in the test on ABL1-nonphosphorylated, 0% in the test with ABL1-phosphorylated and 0% in the test on ABL2.

On to `O=C(NCc1cccs1)c1cc(C(=O)c2c(Cl)cccc2Cl)c[nH]1` [GW823670], for which the “%Inh” value with AAK1 was determined as 0%; in the test on ABL1-nonphosphorylated it was 18%; with ABL1-phosphorylated, 27%; in the test with ABL2, 0%.

With `Cc1ccc(Oc2ccc(Nc3ncnc4cc[nH]c34)cc2C)cn1`, the “%Inh” value in the test with AAK1 turned out to be 0%; in the test with ABL1-nonphosphorylated, 19%; with ABL1-phosphorylated it was 0%; in the test with ABL2, 0%.

As for `FC(F)(F)c1ccc(-c2ncn(CCCN3CCOCC3)c2-c2ccncc2)cc1` [SB-217780], the “%Inh” value was determined as 7% in the test with AAK1, 44% with ABL1-nonphosphorylated, 0% in the test on ABL1-phosphorylated and 8% in the test with ABL2.

Take `CCC(=O)c1c(-c2ccccc2)c2cc(Cl)ccc2c(=O)n1Cc1cc(S(C)(=O)=O)n(CC(F)F)n1`: the “%Inh” value is 0% with AAK1, 23% in the test with ABL1-nonphosphorylated, 2% in the test on ABL1-phosphorylated and 0% in the test with ABL2.

Turning to `COc1cc2nccc(Nc3cccc(Oc4ccccc4)c3)c2cc1OC.Cl` [GW284543], the “%Inh” value was 0% in the test with AAK1, 0% with ABL1-nonphosphorylated, 0% in the test with ABL1-phosphorylated and 15% with ABL2.

On to `COc1ccc(-c2cc3c(C)nc(N)nc3n([C@H]3CC[C@H](OCCO)CC3)c2=O)cn1`, for which the “%Inh” value in the test on AAK1, in the test with ABL1-nonphosphorylated, with ABL1-phosphorylated and with ABL2 was 0% throughout.

Take `COc1cc(Nc2ccnc3ccc(C(F)(F)F)cc23)cc(OC)c1OC` [GW577382]: the “%Inh” value is on record as 8% in the test on AAK1, 27% in the test with ABL1-nonphosphorylated, 19% in the test with ABL1-phosphorylated and 28% in the test on ABL2.

As to `COc1ccc(CNC(=O)NC2CCN(c3ccnc(Nc4ccc(F)cc4)n3)C2)cc1` (stereo not drawn) [GSK1379706], the “%Inh” value in the test on AAK1 amounted to 32%; in the test on ABL1-nonphosphorylated it was 0%; with ABL1-phosphorylated it was 0%; in the test on ABL2 it was 2%.

Take `C[C@@H]1CC[C@H](C(=O)NC2CCCCC2)CN1c1cc(-c2ccc3c(N)n[nH]c3c2)nc(N)n1` [GSK2291363]: the “%Inh” value with AAK1 was found to be 55%; in the test with ABL1-nonphosphorylated, 5%; in the test on ABL1-phosphorylated, 0%; in the test on ABL2, 20%.

With `COc1cc2ncn(-c3cc(OCc4ccc(S(C)(=O)=O)cc4)c(C(N)=O)s3)c2cc1OC` [GW869979], the “%Inh” value in the test with AAK1 was determined as 0%; in the test with ABL1-nonphosphorylated, 0%; in the test with ABL1-phosphorylated it was 13%; in the test with ABL2 it was 14%.

As to `CN1C(=O)C(Nc2ccccc2)=C(c2ccccc2)C1=O` [SB-300079], the “%Inh” value in the test on AAK1 is given as 0%; in the test on ABL1-nonphosphorylated, 0%; in the test on ABL1-phosphorylated it was 6%; with ABL2, 0%.

For `Nc1ncnc2c1ncn2-c1cccc(F)c1` [SKF-97560], the “%Inh” value was found to be 0% in the test with AAK1, 9% in the test on ABL1-nonphosphorylated, 14% in the test on ABL1-phosphorylated and 8% in the test on ABL2.

`CCCC(=O)Nc1n[nH]c2ncc(-c3cccc4ccccc34)cc12` [SB-642057]: the “%Inh” value came out at 27% in the test with AAK1, 0% in the test with ABL1-nonphosphorylated, 27% in the test on ABL1-phosphorylated and 11% in the test on ABL2.

With `COc1cccc(-n2cnc3c(N)ncnc32)c1` [SKF-97416], the “%Inh” value in the test with AAK1 is 0%; in the test on ABL1-nonphosphorylated, 56%; in the test on ABL1-phosphorylated it was 46%; in the test on ABL2, 8%.

Turning to `Nc1n[nH]c2nnc(-c3ccccc3)c(-c3ccccc3)c12` [GW554060], the “%Inh” value turned out to be 0% in the test with AAK1, 0% in the test on ABL1-nonphosphorylated, 0% with ABL1-phosphorylated and 9% in the test with ABL2.

Turning to `CCS(=O)c1ccc(-c2coc3ccc(-c4nnc(C)o4)cc23)cc1` (stereo not drawn), the “%Inh” value in the test on AAK1 amounted to 0%; in the test on ABL1-nonphosphorylated, 27%; in the test with ABL1-phosphorylated, 0%; in the test on ABL2, 0%.

In the case of `COc1cc(Nc2nccc(N3CCC(NC(=O)C(C)c4ccc(Cl)cc4)C3)n2)cc(OC)c1OC` (stereo not drawn) [GSK1379757], the “%Inh” value is reported as 37% in the test on AAK1, 0% with ABL1-nonphosphorylated, 0% in the test on ABL1-phosphorylated and 7% in the test with ABL2.

For the compound `Nc1nc(N)c2nc(-c3ccccc3)[nH]c2n1` [SKF-12778], the “%Inh” value with AAK1 stood at 23%; with ABL1-nonphosphorylated, 18%; in the test with ABL1-phosphorylated it was 15%; with ABL2 it was 9%.

As for `COc1cc2nccc(Nc3ccc(OCc4ccc(NC(C)=O)cc4)cc3)c2cc1OC.Cl` [GW440135], the “%Inh” value turned out to be 0% in the test on AAK1, 17% in the test on ABL1-nonphosphorylated, 0% in the test with ABL1-phosphorylated and 4% in the test with ABL2.

As to `Cc1cc(Nc2nc(-c3cccc(C)n3)nc3ccccc23)ccn1` [GW872411], the “%Inh” value turned out to be 0% with AAK1, 52% in the test with ABL1-nonphosphorylated, 13% in the test with ABL1-phosphorylated and 0% with ABL2.

For `COc1cc2ncn(-c3cc(OCCCc4ccccc4)c(C(N)=O)s3)c2cc1OC` [GSK205189], the “%Inh” value with AAK1 stood at 35%; with ABL1-nonphosphorylated it was 0%; in the test on ABL1-phosphorylated it was 0%; with ABL2, 5%.

Turning to `Cc1nn2c(=O)cc(N3CCOCC3)nc2n1Cc1cccc(Cl)c1Cl` [GSK2342769], the “%Inh” value with AAK1 is reported as 14%; in the test on ABL1-nonphosphorylated it was 0%; in the test on ABL1-phosphorylated, 0%; in the test on ABL2 it was 9%.

For `COc1cc2ncn(-c3cc(OCc4ccncc4)c(C(N)=O)s3)c2cc1OC` [GSK336313], the “%Inh” value with AAK1 is 58%; with ABL1-nonphosphorylated, 0%; in the test on ABL1-phosphorylated it was 7%; in the test with ABL2, 0%.

In the case of `COc1cccc(C2=C(N(C)c3ccccc3)C(=O)NC2=O)c1` [SB-334865], the “%Inh” value in the test with AAK1 is recorded as 0%; in the test with ABL1-nonphosphorylated, 5%; in the test with ABL1-phosphorylated, 3%; in the test on ABL2, 14%.

Turning to `Cc1nc(N(C)[C@H]2CN(C(=O)CC#N)CC[C@H]2C)c2cc[nH]c2n1`, the “%Inh” value was 0% with AAK1, 1% with ABL1-nonphosphorylated, 2% in the test with ABL1-phosphorylated and 1% in the test on ABL2.

`Fc1cccc(CSc2nnc(-c3ccc4c(c3)CCO4)o2)c1`: the “%Inh” value is 25% in the test with AAK1, 20% with ABL1-nonphosphorylated, 7% with ABL1-phosphorylated and 22% in the test on ABL2.

On to `Nc1nccc2scc(-c3ccc4c(c3)CCN4C(=O)Cc3ccccc3)c12` [GSK2576924], for which the “%Inh” value was 8% in the test on AAK1, 0% in the test with ABL1-nonphosphorylated, 0% with ABL1-phosphorylated and 1% in the test with ABL2.

For `Cl.c1ccc(Cn2cnc3cc(Nc4ncnc5ccccc45)ccc32)cc1` [GW272142], the “%Inh” value was 5% with AAK1, 0% in the test with ABL1-nonphosphorylated, 0% in the test with ABL1-phosphorylated and 9% in the test with ABL2.

The values above are taken from publication PMC5540273 (PLoS ONE, 2017).
